A selection: hits, their analogues and other compounds. The true share with any hit is near 12%.
G9a block: qHTS Assay for Inhibitors of Histone Lysine Methyltransferase G9a; Histone-lysine N-methyltransferase EHMT2 (Homo sapiens), Q96KQ7; G9a H3K9 monomethylation, AlphaScreen, 2 h; Potency, µM (doses to about 102 µM), without a hit: at the top dose activity, negative = inhibition, most hits filed as inhibitors; 350,000 compounds, 8.8% hits; further: on the % scale 0 is the no-effect control and ±100 the full control effect; nearly all actives have a fitted effect of over 75% in size
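Using a bead-based AlphaScreen, monomethylated H3K9 product from 2 h room-temperature reactions (G9a 20 nM, peptide 500 nM, SAM 20 uM) was detected with 0.5 ug/mL rabbit anti-H3K9me1 antibody.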
HP1b chromo inh: HTS for Inhibitors of HP1-beta Chromodomain Interactions with Methylated Histone Tails; Chromobox protein homolog 1 (Homo sapiens), P83916; AlphaScreen HP1-beta / biotin-H3K9me3 peptide binding; Potency, µM (titrated, usually from 114 µM), for inactives: at the highest dose activity change, negative = inhibition, actives largely listed as inhibitors; 390,000 compounds, 0.56% hits; AID 540317, 2011; further: nearly all actives have a fitted effect of over 70% in size
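AlphaScreen: HP1-beta (50 nM) preformed 30 min with biotin-H3(1-18)K9me3 peptide (50 nM) in PBS pH 7.4, 0.01% Tween-20. Compound added for 30 min at RT, then streptavidin donor/nickel chelate acceptor beads (10 ug/mL) for 30 min.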
JMJD2A Tudor: qHTS Assay for Inhibitors of JMJD2A-Tudor Domain. AlphaScreen JMJD2A-Tudor / H3K4me3 peptide binding. Potency, µM (series often up to 114 µM), for inactives: at the top dose activity change, negative = inhibition, hits mostly inhibitors. Lysine-specific demethylase 4A (Homo sapiens), O75164. 390,000 compounds, 4.4% hits; further: on the % scale 0 is the no-effect control and ±100 the full control effect; nearly all actives have a fitted effect of over 50% in size
Sfp PPTase inh: qHTS Assay for Inhibitors of Bacillus subtilis Sfp phosphopantetheinyl transferase (PPTase); Biochemical Sfp PPTase activity, qHTS; 310,000 compounds, 3.5% hits; 4'-phosphopantetheinyl transferase ffp (Bacillus subtilis), Q9F4F7; AID 1490, 2009; Potency, µM, without a hit: largest response in the series, negative = inhibition, most hits filed as inhibitors;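 further: the enzyme is Sfp with the accession as filed and its product quenches rhodamine fluorescence; 0% = enzyme reaction without inhibitor and -100% = no enzyme wells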
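Compounds were incubated with enzyme (final 15 nM) for 15 min at room temperature before substrate addition started the reaction. Fluorescence at 525 nm excitation, 598 nm emission was recorded immediately and after 30 minutes.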
PLK1 PBD inh: qHTS for Inhibitors of PLK1-PDB (polo-like kinase 1 - polo-box domain): Primary Screen | Serine/threonine-protein kinase PLK1 (Homo sapiens), P53350 | Plk1 PBD binding of FITC phosphopeptide, fluorescence polarization | Potency, µM, without a hit: max response, negative = inhibition, hits mostly inhibitors | 360,000 compounds, 2.8% hits | AID 720504, 2013; further: series mostly up to about 57 µM; on the % scale 0 is the no-effect control and ±100 the full control effect; nearly all actives have a fitted effect of over 65% in size
BAZ2B block: qHTS Assay for Inhibitors of BAZ2B; 360,000 compounds, 4.4% hits; AID 504333, 2011; Potency, µM (highest dose often 114 µM), without a hit: at the highest dose activity change, negative = inhibition, actives largely listed as inhibitors; Bromodomain adjacent to zinc finger domain protein 2B (Homo sapiens), Q9UIF8; AlphaScreen BAZ2B-H3K14Ac peptide displacement; further: on the % scale 0 is the no-effect control and ±100 the full control effect; nearly all actives have a fitted effect of over 60% in size
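Multi-concentration screen (max 110 uM) measuring displacement of acetylated histone H3 peptide from BAZ2B by AlphaScreen, using 50 nM protein, 50 nM peptide and 10 ug/mL streptavidin donor plus Ni-chelate acceptor beads.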
The depositor's hits bear a star; ? = inconclusive; · = not tested or not shown; [ ] = another dose, or the depositor's remark. The call rests on the fitted dose curve; in most records, active means well fitted curve in the direction sought with a large enough effect; inconclusive means small, poorly fitted or top-dose-only effect, or another doubt; inactive means no such curve, though single readings can be large; an effect the other way counts as inactive or inconclusive. Potency means the concentration at half of the fitted maximal effect.

SMILES | G9a block | HP1b chromo inh | JMJD2A Tudor | Sfp PPTase inh | PLK1 PBD inh | BAZ2B block
CN(C)CCNc1nc(-c2ccco2)c2c(c1C#N)CC(C)(C)OC2 | 8% | 37% | 1% | -1% | -9% | 2%
N#Cc1ccccc1CSc1nnc2ccc3ccccc3n12 | -7%[59 µM] | 24% | -5% | · | · | -9%
CCN(CC)S(=O)(=O)c1nnc(NC(=O)COc2ccc(C)cc2)s1 | -10%[59 µM] | 17% | -26% | · | · | ?
CCN(C(=O)c1ccc(S(=O)(=O)N2CCC(C)CC2)cc1)C1CCS(=O)(=O)C1 (centres undefined) | ? | 31% | -1% | · | -8% | 14%
O=c1c(-c2ccc([N+](=O)[O-])cc2)coc2c(O)c(O)ccc12 | 8.9µM* | 2% | -36% | 1% | -12% | 40µM*
COC(=O)[C@@]1(Cc2ccc(OC)cc2)[C@H]2c3cc(C(=O)N4CCCC4)n(CCF)c3C[C@H]2CN1C(=O)c1ccccc1 | · | · | · | -18% | · | ·
CCc1c(C)nc2cc(-c3ccc(OC)c(OC)c3)nn2c1NCC1CC1 | 56µM* | -9% | ? | 22µM* | 1% | -37%
COc1cc(OC)cc(C(=O)Nc2cccc(N3CCCC3)c2)c1 | 3.5µM* | -17% | 50µM* | -6% | 1% | -38%
COc1ccc(-c2cc(=Nc3ccc(C(=O)O)cc3)c3cc(C)ccc3o2)cc1 | ? | -4% | ? | 17% | -15% | ·
Clc1ccc(-c2[nH]ncc2N=Nc2ccccc2)cc1 | ? | -9% | ? | 3% | 5% | ?
CCOC(=O)C1CCC(CN(Cc2ccc(Cl)cc2)S(=O)(=O)c2ccc(Br)cc2)CC1 (centres undefined) | 7%[59 µM] | 26% | -6% | · | · | 15%
Cc1c(C)n(CC(O)CN2CCCCCC2)c2ccccc12 (centres undefined) | 35µM* | -8% | ? | 10% | -6% | ?
O=C(Nc1cc(F)ccc1F)c1ccc(CN2CC(=O)N3CCCCC3C2=O)cc1 (centres undefined) | -14%[59 µM] | 9% | -4% | · | · | -9%
Nc1c2c(=O)oc(-c3ccccc3)cc2nn1-c1ccccc1 | -19%[59 µM] | 18% | -31% | 3% | 0% | -5%
CCC(C)NC(=O)CCn1c(=O)c2cccn2c2ccc(F)cc21 (centres undefined) | 6% | 12% | -12% | 6% | 1% | 5%
O=C(O)C(Cc1c[nH]c2ccccc12)N1C(=O)C2C3c4ccccc4C(c4ccccc43)C2C1=O (centres undefined) | 25µM* | 18% | -11% | 20% | -5% | ?
COc1ccc(CNC(=O)Cn2nc(C)c3c(C)n(-c4ccc(C)cc4)nc3c2=O)cc1OC | · | 29% | 89µM* | -6% | -17% | 79µM*
CN(CC1COc2ccccc2O1)C(=O)c1cccc(S(=O)(=O)N2CCCC2)c1 (centres undefined) | 1µM* | 23% | -8% | · | -7% | -5%
CCc1ccc(NC(=O)CSc2nc(=O)n(CCCN(C)C)c3c2CCC3)cc1 | -8% | -7% | -21% | · | -6% | -5%
CC(C)CN(Cc1c(O)ccc2ccccc12)CC(C)C | · | 14% | -15% | 5% | ? | ?
O=C(CN1CCN(C2CCCCC2)CC1)NCCC1=CCCCC1 | · | ? | 13µM* | 79µM* | -1% | 50µM*
CSc1ccccc1NC(=O)CNCCCN1CCOCC1 | 3.5µM* | -26%[57 µM] | 0.11µM* | ? | ? | 56µM*
CC1(C)CC(=O)C(C=NCCN2CCN(C3CC(=O)N(c4ccc(Br)cc4)C3=O)CC2)=C(O)C1 (centres undefined) | 6%[0.501 µM] | -9% | ? | 12% | 27µM* | 1%
CC(C)Oc1cccc(C(=O)Nc2ncn[nH]2)c1 | · | 54% | -20% | -7% | -14% | 50µM*
COC(=O)[C@H](C)NC(=O)/C=C/c1ccc(OC)cc1 | 71µM* | 36% | -6% | ? | 0% | 1%
SMILES | G9a block | HP1b chromo inh | JMJD2A Tudor | Sfp PPTase inh | PLK1 PBD inh | BAZ2B block
Cc1cn(CC(=O)NCCc2ccccn2)c(=O)[nH]c1=O | · | 26% | ? | · | 21µM* | ·
Cc1nc2sc3c(=O)[nH]nnc3c2c(C)c1Br | 4%[0.501 µM] | 13% | -3% | -1% | -16% | 17%
Nc1ccc2nc[nH]c2c1 | 50µM* | 6% | ? | -20% | ? | -35%
CC(C)C(=O)Nc1nc(-c2ccc([N+](=O)[O-])cc2)cs1 | 2%[59 µM] | 9% | -19% | 12% | -8% | -17%
O=c1cc(Cn2ccnc2)c2cc(O)ccc2o1 | -15% | 37% | 1% | 6% | 0% | ?
Cc1ccc(C)c(CN2CCCN(Cc3ccccc3C)S2(=O)=O)c1 | 45%[59 µM] | 113% | 57% | · | · | 53%
CS(=O)(=O)c1ncc(Cl)c(C(=O)N(Cc2ccc(Cl)cc2)Cc2ccco2)n1 | 11µM* | 7% | -35% | · | · | -31%
COc1ccc2ccccc2c1CN1CCSCC1 | · | ? | 45µM* | ? | 6% | 56µM*
CCOc1ccc(-n2c(=O)c3c4c(sc3n(CC(=O)Nc3cccc(C(F)(F)F)c3)c2=O)CCCCC4)cc1 | 3%[59 µM] | 29% | -7% | · | · | -2%
CCc1cc(=O)oc2c(CNCc3ccccc3F)c(O)c(Cl)cc12 | 50µM* | 40% | ? | -18% | 30µM* | ?
CCOC(=O)N1CC=C2C(C#N)=C(N)C(C#N)(C#N)[C@H](c3cccs3)C2C1 (some centres undefined) | 4%[59 µM] | 50% | -15%[57.1 µM] | 20% | -14% | 3%
CCCN(CC1CC1)C(=O)COC(=O)c1oc2c(F)cccc2c1C | 5%[12.7 µM] | 56% | 16% | · | -14% | 18%
O=C(CCCOc1ccccc1)N1CCN(S(=O)(=O)c2ccc(Cl)cc2)CC1 | -6%[59 µM] | 25% | -1% | · | 0% | -3%
Cc1ccc(NC(=O)Cn2cnc3ccccc32)cc1C | 1% | -12% | ? | 7% | 13µM* | -3%
O=C1CCCc2ccccc2N1Cc1c(Cl)cccc1Cl | -20%[12.7 µM] | 21% | 2% | ? | -2% | 9%
CC(=O)Nc1cncc(-c2cccc(C(=O)N3CCOCC3)c2)n1 | · | · | · | · | -8% | ·
